Cycloheximide cs: affects cycloheximide protein synthesis inhibition readout, counter-screen | 12% of 300,000 active | cell reporter, cycloheximide protein synthesis inhibition counterscreen | max response, %; in the data active = max response mostly above about 13%, no sharp cut-off; inactive = mostly below about 14%; also: read at 38.3 µM for the half of the compounds with a filed dose
Marburg entry inh: Marburg virus entry inhibition | Marburg virus pseudotyped entry inhibition, cell reporter | 1.8% of 300,000 active | Potency, µM (top dose mostly 37.8 µM), most hits filed as inhibitors; calls by dose curve; tested in HEK293 cells
AMA1 RON2 block: inhibitors of Plasmodium falciparum AMA1-RON2 interaction. Potency, µM (highest dose often 58.2 µM), most hits filed as inhibitors. AlphaScreen AMA1-biotinylated RON2 peptide binding. 0.2% of 360,000 active. AID 720542; active = well fitted inhibition curve with a large enough effect; inconclusive = small, poorly fitted or top-dose-only effect; inactive = no such curve, though single readings can be large or run the other way; also: nearly all actives have a fitted effect of over 45% in size
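AMA1 (3D7) with his tag at 25 nM final met compounds first, then biotinylated RON2 peptide at 25 nM; detection used donor plus acceptor beads, 10 µg/mL apiece, read by AlphaScreen after 30 min at room temperature.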
Shiga inhibitor: Shiga toxin inhibition; AID 2315; Vero cells, Shiga toxin protein synthesis inhibition reporter; inhibition, % at 38.7 µM; 9.2% of 290,000 active; in the data active = inhibition mostly above about 28%, no sharp cut-off; inactive = mostly below about 43%
LASV entry inh: inhibitors of Lassa virus binding or cell entry; Potency, µM (highest dose often 37.9 µM), most hits filed as inhibitors; Lassa virus pseudotype entry inhibition, cell reporter; 1.2% of 300,000 active; AID 540256; calls by dose curve; tested in HEK293 cells; also: nearly all actives have a fitted effect of over 50% in size
Numbers stand for hits; – = inactive; ? = inconclusive; · = not tested or not shown; [ ] = dose if it differs, or a comment. This excerpt belongs to a sample that is enriched for hits.

SMILES	Cycloheximide cs	Marburg entry inh	AMA1 RON2 block	Shiga inhibitor	LASV entry inh
O=C(c1cccs1)N1C[C@@H](n2cc(-c3ccc(F)cc3)nn2)[C@H](O)C[C@@H]1c1ccccc1	·	·	–	·	·
NS(=O)(=O)c1ccc(O)c(N2C(=O)c3cccc4c(C(=O)O)ccc(c34)C2=O)c1	–	–	–	–	–
CCOc1ccccc1NC(=O)CCc1c(C)nc2c(c(C)nn2-c2ccccc2)c1C	·	–	·	·	–
O=C(NC(=O)c1c(Cl)cccc1Cl)Nc1ccc(Oc2cccnc2)nc1	–	–	–	–	–
CCCOc1ccc(C(=O)NNC(=S)NC(=O)c2cccs2)cc1	–	11.2µM	–	–	?
CCn1c(CC(=O)Nc2ccccc2C)nnc1SCC(=O)NC1CCCC1	21	–	–	–	–
NS(=O)(=O)c1ccc(C(=O)Nc2ccc(-c3nc4cccnc4s3)cc2)cc1	48	·	–	70	·
Cc1cc(C(=O)Nc2cccc(NC(=O)c3ccco3)c2)ccc1[N+](=O)[O-]	19	–	–	27	–
COCCn1c(=O)[nH]c(=O)c2c1nc(-c1ccc(-c3ccc(Cl)cc3[N+](=O)[O-])o1)n2Cc1ccccc1	–	?	–	–	10µM
COC(=O)COc1cccc(NC(=O)c2ccc(C)cc2)c1	–	–	–	–	–
Cc1ccc(-c2csc3nc(CN(C)Cc4ccccc4)[nH]c(=O)c23)cc1	–	?	–	–	–
CC(C)CC(=O)Nc1ccc(-c2cn3cccnc3n2)cc1	29.0	–	–	87.9	·
Cc1nn(C)c(C)c1CNC(=O)Nc1cccc(Cl)c1C	32	–	–	–	–
COc1ccc(C(=O)CC(=O)c2ccc(C(C)(C)C)cc2)cc1	·	·	–	·	·
O=C(Nc1cc2c(cc1Cl)OCCCO2)c1ccc(F)cc1	89	–	–	114	–
COc1ccc(OC)c(/C=C/c2nc3ccccc3[nH]c2=O)c1	–	?	–	–	–
Cc1ccc(-c2nc3ccccc3[nH]2)cc1NC(=O)COc1ccc(Cl)cc1Cl	·	–	·	·	–
CC(C)Oc1ccc(C2C(C(=O)c3ccco3)=C(O)C(=O)N2Cc2cccnc2)cc1 (stereo not given)	35	–	–	45	–
C/C(CCN1CCCc2nc(C)c(C)cc21)=N\OC[C@@H](C)[C@H](OCc1ccccc1)C(C)C	·	–	·	·	·
Cc1ccc(S(=O)(=O)C2(S(=O)(=O)c3ccc(C)cc3)CC2)cc1	–	11µM	–	–	?
O=C(Nc1ncc(Cc2cccc(Cl)c2Cl)s1)C1CCCO1 (stereo not given)	47	?	–	101	?
COc1cc(/C=N/Nc2ccc([N+](=O)[O-])cn2)cc(OC)c1O	25.4	?	–	–	?
CCNC(=O)COc1ccc(-c2ccccc2)cc1	47.1	?	–	59.7	?
Cc1cccc(/C(N)=N/OC(=O)Cc2cccc3ccccc23)c1	20.5	?	–	–	?
O=C(CSCC(=O)N1CCOCC1)Nc1nc(-c2ccc3c(c2)OCO3)cs1	33.2	·	–	–	·
SMILES	Cycloheximide cs	Marburg entry inh	AMA1 RON2 block	Shiga inhibitor	LASV entry inh
O=[N+]([O-])c1cccc(-c2ccc(SCc3ccccn3)nn2)c1	37	–	–	56	–
Cc1ccc(C(=O)c2cc3c(cc2[N+](=O)[O-])OCCO3)cc1	16	–	–	–	–
O=c1c(Cl)c(Cl)cnn1Cc1ccc(F)cc1	–	?	–	–	21µM
Cc1cccc(/C=C2\Sc3ccc(C(=O)NCC4CCCO4)cc3N(C)C2=O)c1 (stereo not given)	–	7.1µM	–	–	?
CC1(C)CC(/C=C/c2ccccc2)=Nc2ccccc2N1	52	·	–	83	·
COc1cc(C(=O)O[C@@H]2CC3CC[C@]2(C)C3(C)C)ccc1O	–	·	·	29	·
CCc1cc2c(=O)c(-c3nc4ccccc4[nH]3)coc2c(CN2CCC(C)CC2)c1O	·	–	·	·	·
Cc1ccccc1-c1nnn(Cc2ccc(-c3nn[nH]n3)cc2)n1	–	–	–	–	–
O=C(Nc1ncn[nH]1)c1ccc(Cl)c(Cl)c1	·	?	–	·	–
CCOc1ccc(NS(=O)(=O)c2cccs2)cc1S(=O)(=O)N1CCCC1	·	·	–	·	·
Cc1noc(/C=C/c2cccs2)c1S(=O)(=O)N1CCC(C(=O)NCc2ccccc2Cl)CC1	·	–	·	·	–
CN1CCC(NC(=O)c2cc(-c3cccc(Br)c3)nc3ccccc23)CC1	–	10µM	–	–	?
COc1cc(C)ccc1OCCOc1c(Cl)cc(Cl)cc1Cl	–	?	–	–	–
O=C(CNC(=O)c1cc(S(=O)(=O)N2CCCCC2)ccc1N1CCOCC1)Nc1ccc(F)c(F)c1	·	–	–	·	–
CCc1cc2c(Nc3ccc(O)cc3)nc(C)nc2s1	–	·	–	–	·
Cc1ccc(-c2csc3ncnc(OCC(=O)NC(=O)NCc4ccco4)c23)cc1	–	21µM	–	–	?
CCN(Cc1ccccc1)C(=O)C(CC(C)C)NS(=O)(=O)c1ccc2c(c1)CCN2C(C)=O (stereo not given)	·	–	·	·	?
COc1ccc(C(=O)OCCN2CCOCC2)cc1	25.2	–	–	43.9	–
Nc1ccc(-c2nc3ccc(N)cc3s2)cc1	14	11µM	–	–	?
Cc1cc(/C=C(\C#N)C(=O)NC2CC2)c(C)[nH]1	68	?	–	94	?
CC(C)Oc1ccc(C(=O)N(Cc2ccco2)Cc2cccs2)cc1	·	–	·	·	?
Cc1nc(NC(=O)CN2CCC(O)(c3ccc(F)cc3)CC2)sc1C	17	·	–	47	·
O=C(OCC(=O)N1CCCCC1)c1cccs1	·	?	–	·	?
CCn1c(O)c(N=NC(=O)CNC(=O)c2cccnc2)c2ccccc21	·	·	–	·	·
COc1ccc(C)cc1N(CC(=O)Nc1ccc2c(c1)OCCO2)S(C)(=O)=O	–	·	–	–	·
SMILES	Cycloheximide cs	Marburg entry inh	AMA1 RON2 block	Shiga inhibitor	LASV entry inh
CCOc1ccc(CN2CCN(Cc3cccn3-c3nccs3)CC2CCO)cc1 (stereo not given)	–	?	–	–	–
C/C(CC(=O)Nc1ccc(OCc2ccccc2)cc1)=N\NC(=O)C(=O)Nc1cccc(C)c1	28.3	–	–	–	–
Cc1nc(N(CCO)C2CCCCC2)c2nnn(Cc3ccccc3)c2n1	–	10µM	–	–	–
C=C(C)C(=O)Oc1ccc(N=Nc2ccc(C)cc2)ccc1=O	·	?	–	·	?
O=C(Nc1cccc(-c2cn3ccccc3n2)c1)c1ccccc1	34	?	–	57	–
C/C(CC(=O)Nc1ccc([N+](=O)[O-])cc1)=N/NC(=O)C1C2CCCCC21 (stereo not given)	18.8	–	–	–	–
O=C(Nc1cccc2ccccc12)N1CCOCC1	–	–	–	–	–
COc1ccc2c(c1)NC(c1cccnc1)=NC(c1ccc(F)cc1)=N2	·	–	·	·	–
Fc1ccc(N/N=C/c2cccnc2)c(F)c1	31	·	–	73	·
COc1ccc(C(=O)N2CCCC(c3ccccc3)C2)cc1 (stereo not given)	–	?	–	–	4.5µM
C/C(=N\OCc1nc2ccccc2c(=O)n1/N=C/c1cc(C)cc([N+](=O)[O-])c1O)c1ccccc1	21.0	·	–	–	·
O=C(OCCN1CCCCC1)c1ccccc1Cl	29.2	–	–	–	–
CC(=C/c1ccccc1)/C=N/NC(=O)c1ccc2nc[nH]c2c1	17	?	–[2.32 µM]	51	?
O=[N+]([O-])c1cccc(/C=C/c2ccccn2)c1	28.7	·	–	53.9	·
Cc1nnc(C)n1/N=C/c1cc2ccccc2nc1Cl	–	–	–	–	–
CCC(C)c1ccc(C(CC)NC(=O)C2CCCO2)cc1 (stereo not given)	–	·	–	–	·
O=C(c1cc(COc2ccc3ncccc3c2)on1)N1CCCC1	33	?	–	40	–
COC(=O)[C@H]1C[C@H]2[C@@H]3CC[C@H]4C[C@@H](OC)CC[C@]4(C)[C@H]3CC[C@]2(C)[C@@]2(CCCO2)O1	·	·	–	·	·
COc1ccc(C(=O)C(CCC(CNC(C)(C)C)C(=O)c2ccc(OC)cc2)CNC(C)(C)C)cc1 (stereo not given)	–	2.1µM	–	–	4µM

Compound activity (PubChem)
